We go through 38 compounds from PubChem BioAssay (NCATS).

Each structure is given as a SMILES string. Inconclusive results are not listed. Where a call stands in place of a potency, no number is given. Values without a mark were called inactive. Active and inactive are the calls of the source. Calls come from the whole dose curve; as a rule, active = well fitted inhibition curve with a large enough effect; inconclusive = small, poorly fitted or top-dose-only effect; inactive = flat fitted curve, though single readings scatter.
Potency is the fitted concentration of half-maximal effect.

A short description of this assay: P-glycoprotein substrates identified in KB-8-5-11 adenocarcinoma cell line, qHTS therapeutic library screen (AID 1346987). Note: nearly all actives have a fitted effect of over 65% in size. Particulars: KB-8-5-11 (P-gp overexpressing) viability, CellTiter-Glo, 72 h; series mostly up to 44.5 µM. An outline of the steps: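 KB-8-5-11, a colchicine-selected P-gp-overexpressing KB-3-1 subline, was grown without colchicine for the assay. Cells were seeded at 500 cells/well, dosed in concentration-response and incubated 72 h at 37 degree C, 5% CO2. Viability was read by CellTiter-Glo luminescence.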
Consider `Cc1cc(Nc2ccc(NC(=O)c3ccc(Nc4ccnc5ccccc45)cc3)cc2)nc(N)n1`, for which the Potency entry was “inactive”.

As to `CC1(C)CC[C@]2(C(=O)O[C@@H]3O[C@H](CO)[C@@H](O)[C@H](O)[C@H]3O)CC[C@]3(C)C(=CCC4[C@@]5(C)CC[C@H](O[C@@H]6O[C@H](C(=O)O)[C@@H](O)[C@H](O)[C@H]6O)[C@@](C)(CO)C5CC[C@]43C)C2C1` (stereo partly drawn), the activity change, negative = cytotoxicity was -4.65% [at 9.29 µM].

Regarding `O=C1CCC(c2ccccc2)(C2CCN(Cc3ccc(I)cc3)CC2)C(=O)N1` (stereo not drawn), the Potency entry was “inactive”.

Take `CC12CCC(OC3OC(CO)C(O)C(OC4OC(CO)C(O)C(O)C4O)C3O)CC1=CCC1C2CCC2(C)/C(=C3/COC(=O)C3)CCC12O` (stereo not drawn): the Potency result is “inactive”.

In the case of `CC(C)(C)Nc1nc2cc(Cl)c(Cl)cc2nc1S(C)(=O)=O`, the Potency is 14.6 µM (active).

Consider `OC[C@H]1O[C@@H](Oc2ccccc2)[C@H](O)[C@@H](O)[C@@H]1O`, for which the Potency result is “inactive”.

As for `COc1ccc([C@@]2(O)c3c(ccc(CC=C(C)C)c3O)NC(=O)[C@@H]2OC)cc1`, the Potency entry is “inactive”.

Regarding `CCOc1ccc2nc(SCCN3CCOCC3)[nH]c2c1`, the Potency result is “inactive”.

In the case of `COC(=O)[C@@]1(c2ccc(C)cc2)C[C@H]1CN1CCC(O)(c2ccccc2)CC1`, the Potency entry was “inactive”.

With `CC1(C)CC[C@]2(C(=O)O)CC[C@]3(C)C(=CCC4[C@@]5(C)CC[C@H](O[C@@H]6O[C@H](CO)[C@@H](O)[C@H](O)[C@H]6O[C@@H]6O[C@H](CO)[C@@H](O)[C@H](O)[C@H]6O)[C@@](C)(CO)C5CC[C@]43C)[C@@H]2C1` (stereo partly drawn), the Potency result is “inactive”.

Regarding `COC(=O)CC1CC(c2ccc(O)cc2)=NO1` (stereo not drawn), the Potency result was “inactive”.

Regarding `Cc1ccc(-c2c(C(=O)CF)n(CCCO)c3ncnc(N)c23)cc1`, the Potency entry was “inactive”.

In the case of `CCC(C)C(=O)O[C@H]1CCC=C2C=C[C@H](C)[C@H](CC[C@@H](O)C[C@@H](O)CC(=O)O)[C@H]21` (stereo partly drawn), the Potency entry was “inactive”.

Turning to `C(#Cc1nc2ncccc2nc1OCCN1CCCC1)c1ccccc1`, the Potency is 6.51 µM (active).

Consider `C=CC1(C)C=C2C(=O)OC(=O)C3=C(CCCC3(C)C)C2(O)CC1` (stereo not drawn), for which the Potency entry was “inactive”.

For `CC(Cc1cc2c(c(C(N)=O)c1)N(CCCO)CC2)NCCOc1ccccc1OCC(F)(F)F` (stereo not drawn), the Potency result was “inactive”.

On to `O=C(N/N=C/c1ccc(O)c(O)c1)c1cc2ccccc2cc1O`, for which the Potency result is “inactive”.

As for `Cc1ccc(NC(=O)C(=O)NC2CC(C)(C)NC(C)(C)C2)cc1`, the Potency result is “inactive”.

For `CC(c1ncncc1F)C(O)(Cn1cncn1)c1ccc(F)cc1F` (stereo not drawn), the Potency result was “inactive”.

With `O=C(O)CC1CCC(c2ccc(-c3ccc4nc(C(=O)NCc5ccc(OC(F)(F)F)cc5)cn4c3)cc2)CC1` (stereo not drawn), the Potency entry is “inactive”.

Turning to `C[C@@H]1O[C@@H](O[C@H]2[C@H](OC(=O)[C@]34CCC(C)(C)C[C@H]3C3=CCC5[C@@]6(C)CC[C@H](O[C@@H]7O[C@H](C(=O)O)[C@@H](O)[C@H](O)[C@H]7O[C@@H]7O[C@H](CO)[C@H](O)[C@H](O)[C@H]7O)[C@@](C)(C=O)C6CC[C@@]5(C)[C@]3(C)C[C@H]4O)O[C@H](C)[C@H](O[C@@H]3O[C@H](C)[C@H](O)[C@H](O)[C@H]3O)[C@@H]2O)[C@H](O)[C@H](O)[C@H]1O[C@@H]1OC[C@@H](O)[C@H](O[C@@H]2O[C@H](CO)[C@@H](O)[C@H](O)[C@H]2O)[C@H]1O` (stereo partly drawn), the outcome is “inactive [at 5.11 µM]”.

Consider `COc1ccc2cc(C(C)C(=O)Oc3ccc(C(N)=S)cc3)ccc2c1` (stereo not drawn), for which the Potency entry is “inactive”.

As to `NCc1ccc(Nc2ncc(F)c(Nc3ccccc3)n2)cc1`, the Potency is 5.8 µM (active).

Take `C[C@@H]1CCC2C(C)(C)[C@H](O)CC[C@]2(C)[C@@]12Cc1c(O)cc3c(c1O2)CN([C@@H](CCC(=O)O)C(=O)O)C3=O` (stereo partly drawn): the Potency entry was “inactive”.

Regarding `COC(=O)CC(O)C1OC(c2ccccc2)C(O)C1O` (stereo not drawn), the Potency entry is “inactive”.

`CCN1CCN(Cc2ccc(NC(=O)Nc3ccc(Oc4cc(NC)ncn4)cc3)cc2C(F)(F)F)CC1`: the Potency result was “inactive”.

Consider `CC(=O)OC1C(c2ccccc2)CCC(c2ccccc2)C1OC(C)=O` (stereo not drawn), for which the Potency result is “inactive”.

As for `Cc1cc(Nc2cc(N3CCN(C)CC3)nc(/C=C/c3ccccc3)n2)n[nH]1`, the Potency was 7.31 µM (active).

In the case of `CC(C)(C(=O)NCC(F)(F)C(F)(F)F)C(=O)NC1C(=O)Nc2ccccc2-c2ccccc21` (stereo not drawn), the Potency is 4.61 µM (active).

As to `CCOc1cc(CC(=O)NC(CC(C)C)c2ccccc2N2CCCCC2)ccc1C(=O)O` (stereo not drawn), the Potency result was “inactive”.

Take `O=C1CSc2ccccc2N1Cc1cccc(C(F)(F)F)c1`: the Potency entry was “inactive”.

`C[C@@H]1C[C@@H]([C@@H](O)C(C)(C)O)O[C@H]2C[C@@]3(C)C(=C12)C[C@H](O)[C@H]1[C@@]2(C)CCC(=O)C(C)(C)C2CC[C@@]13C` (stereo partly drawn): the Potency result was “inactive”.

For the compound `O=C(/C=C/c1ccc(O)cc1)N[C@@H](Cc1ccc(O)cc1)C(=O)O`, the Potency entry is “inactive”.

`CC1=CC(=O)[C@H]2C(C)(C)CCC[C@]2(C)[C@@]1(O)CO`: the Potency entry was “inactive”.

As for `CC1=CC(=O)CC(C)(CO)C1(O)/C=C/C(C)O[C@@H]1O[C@H](CO)[C@@H](O)[C@H](O)[C@H]1O` (stereo partly drawn), the Potency entry was “inactive”.

For the compound `C=CC(C)(O)CC/C=C(\C)C(=O)OC1C(O)C(CO)OC(OC(=O)C23CCC(C)(C)CC2C2=CCC4C5(C)CCC(OC6OC(COC7OCC(OC(C)=O)C(O)C7OC7OC(COC(C)=O)C(O)C(O)C7O)C(O)C(O)C6O)C(C)(C)C5CCC4(C)C2(C)C(O)C3O)C1OC1OCC(OC2OCC(O)C(OC3OCC(O)C(O)C3O)C2O)C(O)C1O` (stereo not drawn), the activity change, negative = cytotoxicity is 9.63% [at 5.11 µM].

`CC1=CC(=O)C2(OC3OC(C)C(O)C(OC(=O)/C=C/c4ccccc4)C3O)C=COC(OC3OC(CO)C(O)C(O)C3O)C12` (stereo not drawn): the Potency result was “inactive”.

Consider `COc1cc2nc(N3CCC(N4CCCCC4)CC3)nc(NC3CCCCCC3)c2cc1OC`, for which the Potency is 5.17 µM (active).
